This passage reports inhibition results from PubChem BioAssay AID2013 (Sanford-Burnham Center for Chemical Genomics, 2009).

Broadly, the inhibition is the change of the read-out against control, counted positive when it falls.

“And” between values parts separate entries of the source, which are not always exact repeats. Identical values can stand only once. In all, about 290,000 compounds went through this assay and about 370 (0.13%) were called active. The full list was thinned out, with actives kept by preference. Potency and affinity values are given separately. A number with no mark means an inactive call.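 The calls were made as follows: active = spots per cell inhibited over 60%, with over 100 cells counted and total cytoplasm intensity under 500,000; inconclusive = wells with under 100 cells, flagged as likely toxic; inactive = the rest.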

In the assay the target is G-protein coupled receptor 55 (Homo sapiens) (UniProt Q9Y2T6). The experiment in a line: inhibition of LPI-stimulated GPR55 beta-arrestin translocation – imaging, U2OS, beta-arrestin-GFP, LPI agonist, primary screen (AID 2013).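 Also: U2OS cells stably carrying GPR55 and arrestin-GFP stimulated by 5 µM LPI near EC80; imaged beta-arrestin-GFP aggregate spots per cell after agonist stimulation; plate controls were LPI-stimulated DMSO wells for no effect and DMSO wells without LPI for full effect.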 To be noted: LPI antagonism, at 10 µM, active compounds read high.
G-protein coupled receptor 55 (Homo sapiens), sequence (Q9Y2T6 whole entry, looked up): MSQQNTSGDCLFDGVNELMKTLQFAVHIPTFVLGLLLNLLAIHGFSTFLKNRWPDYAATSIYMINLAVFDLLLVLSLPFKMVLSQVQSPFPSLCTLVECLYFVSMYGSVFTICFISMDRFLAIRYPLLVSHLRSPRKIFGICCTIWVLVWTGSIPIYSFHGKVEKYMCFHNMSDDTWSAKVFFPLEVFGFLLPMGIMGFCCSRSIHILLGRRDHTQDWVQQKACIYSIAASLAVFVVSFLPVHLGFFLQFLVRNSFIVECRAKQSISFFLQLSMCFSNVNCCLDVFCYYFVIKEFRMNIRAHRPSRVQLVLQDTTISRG
Turning to `CCn1nc(C)c(/C=N/NC(=O)Cn2nnc(N)n2)c1C`, the inhibition was -1.9%. To `Cc1ccc(N/N=C(\C#N)C(=N)N2CCOCC2)cc1` belongs 86.4% (active); to `CC(C)n1cnc2c(Nc3ccc(C(=O)O)cc3)nc(Cl)nc21`, 8.9%. To `c1coc(CN(Cc2cccs2)Cc2nnnn2C2CCCCC2)c1` belongs 25.9%. Under `CCC(C)n1c(SCC(=O)Nc2cc(C)on2)nc2ccccc2c1=O` (configuration not stated) stands 15.5%. With `CCCCC1(Cc2ccc([N+](=O)[O-])cc2)C(=O)N(c2ccccc2)N(c2ccccc2)C1=O`, the inhibition was 51.2%. To `Cc1cc2c(cc1S(=O)(=O)Nc1cccc(F)c1)n(C)c(=O)c(=O)n2C` belongs -13.1%; to `COc1cc(C(=O)NCC(=O)OCC(=O)c2ccc[nH]2)cc(OC)c1OC`, -22.9%; to `Cc1ccc(C)c(-c2cc(C(=O)Nc3sc(C)c(C)c3C(N)=O)c3ccccc3n2)c1`, 18%. Under `O=S(=O)(c1ccccc1F)N1CCC(c2nc3ccccc3[nH]2)CC1` stands -18.2%; under `NS(=O)(=O)c1ccc(NC(=S)Nc2ccc(C(=O)N3CCCCC3)cc2)cc1`, 0.7%; under `C#CCN1C(=O)S/C(=C\c2ccc(-c3ccc(Cl)c(C(=O)O)c3)o2)C1=O`, -15.9%.

As for `CN1CCN(c2nc(C(N)=O)cc(-c3ccccc3)n2)CC1`, the inhibition was -5.1%. Under `COc1ccc(C(=O)N(CCCO)C(C)C(=O)NC2CCCCC2)cc1OC` (configuration not stated) stands -11.9%. To `N#CC1=C2N=C(N)c3ccccc3N2C2=C(C(=O)CCC2)C1c1ccc(Cl)cc1` (configuration not stated) belongs 86.9%; to `Fc1ccc(-c2csc(N3CCOCC3)n2)cc1`, -10.5%; to `COc1ccc(-c2nn(-c3ccccc3)cc2/C=C2/SC(=S)N(Cc3ccco3)C2=O)c(C)c1`, 13.6%. To `Cn1c(-c2sccc2OCc2ccccc2)n[nH]c1=S` belongs 6.8%.

With `CC(C)(C)c1csc(NC(=O)CSc2nc3ccccc3c(=O)[nH]2)n1`, the inhibition is -12.6%.

In the case of `Cc1cc(C)c2nc(-c3ccccn3)cc(C(=O)Nc3cc(C)on3)c2c1`, the inhibition was 1.5%.

On to `O=C1CSC(c2cccc(Cl)c2Cl)N1c1ccccn1` (configuration not stated), for which the inhibition was 13%.

With `CCn1c(SCC(N)=O)nc2c(c1=O)C1(CCCC1)Cc1ccccc1-2`, the inhibition was 1.3%. Under `COc1ccc(CN2CCN(CC(O)Cn3c4ccccc4c4ccccc43)CC2)cc1` (configuration not stated) stands 50.2%; under `CCOc1ccccc1CNC(=O)CCCn1ncn2c(cc3occc32)c1=O`, -7.1%. For `CC(=O)Nc1ccc(S(=O)(=O)NNC(=O)C2CCCCC2)cc1`, the inhibition is 0.1%. `CC(=O)N(C(C)=O)c1nc(-c2ccccc2)cn1/N=C/c1ccccc1`: the inhibition is 7.8%. In the case of `COc1cc(OC)c(-c2sc(Nc3ccccc3)n[n+]2-c2ccc(F)cc2)cc1OC`, the inhibition was -3%.

As for `CCCCCCCc1c(C)nc(N2CCOCC2)[nH]c1=O`, the inhibition is 3.4%. Consider `COc1cc(/C=N/NC(=O)c2cc(C3CC3)[nH]n2)ccc1O`, for which the inhibition was 6.5%. On to `CCCN1CNC(=S)N(c2ccccc2OC)C1`, for which the inhibition was 10%. As to `C=CCn1c(SCC(=O)Nc2ccc(F)cc2F)nc2c([nH]c3ccccc32)c1=O`, the inhibition was -3.4%. Consider `CCN(CC)CCNC(=S)N1CCn2c(nc3ccccc32)C1`, for which the inhibition is 3.9%. To `Cc1ccc(-c2noc(CSc3nnc(Cc4cccs4)n3-c3ccccc3)n2)cc1` belongs 16.9%.

On to `COc1cc(CNCCO)cc(Cl)c1OCc1ccc(Cl)cc1Cl`, for which the inhibition is 83.3% (active). To `Cc1ccc(-c2c3c(=O)n(C)c(=O)n(C)c3cn2N2CCOCC2)cc1` belongs -4%; to `O=C(N/N=C/c1ccc(O)cc1)c1cc(C23CC4CC(CC(C4)C2)C3)[nH]n1`, -6.9%; to `COC(=O)C1=C(C)N(Cc2ccccc2)C(=NCCCCO)N[C@H]1c1ccccc1`, -6.4%. With `O=C1CC(N2CCN(c3ccccn3)CC2)C(=O)N1c1ccc(Cl)cc1` (configuration not stated), the inhibition is -0.1%. To `COc1ccccc1OCC(=O)NCc1nc(-c2ccccc2)no1` belongs 4.4%; to `COc1ccccc1NC(=O)COC(=O)c1ccccc1C(=O)N1CCN(c2ccccc2)CC1`, -1.1%; to `Cc1cc(-c2ccccc2)c2c(=O)n(-c3ccccc3)[nH]c2n1`, -8.8%. Consider `N#CC(C#N)=C1C=C2C=C(N3CCCCCC3)CCC2CC1` (configuration not stated), for which the inhibition is 23.3%. To `COc1ccc(/C=C/C(=O)NCc2ccccn2)cc1OC` belongs -3%; to `CCCS(=O)(=O)N1CCCC(C(=O)Oc2ccc(C)c(C)c2)C1` (configuration not stated), -6.5%; to `CC(/C=C\c1cccnc1)=C/C(=O)O`, 13.6% and 11.7%. To `CC1(C)CC(=O)C2=C(C1)N(c1cccc(O)c1)C1=C(C2)C(=O)CC(C)(C)C1` belongs 28.2%; to `COC(CNC(=O)c1ccc(CS(=O)(=O)c2ccc(Br)cc2)o1)OC`, -14.8%. To `CCC(C)NC(=O)C(Sc1ccccc1)c1ccccc1` (configuration not stated) belongs -0.3%.

In the case of `C/C(Cl)=C\CSc1nnc2n(N)c(=O)c3ccccc3n12`, the inhibition is -16.2%. To `CCOC(=O)CC(NC(=O)CCS(=O)(=O)c1ccc2c(c1)n(C)c(=O)c(=O)n2C)c1ccc(C)cc1` (configuration not stated) belongs 10.2%. Under `N#C/C(=C\c1ccc(N2CCOCC2)o1)C(=O)N1CCOCC1` stands 100% (active). Under `O=C(NC(=S)Nc1ccccc1N1CCOCC1)c1ccccc1F` stands 16.2%. On to `CC/C(=C/c1sc2ccc(C)cc2[n+]1CCO)SC`, for which the inhibition is -7.4%. Under `CCNc1cc(Nc2c(C)n(C)n(-c3ccccc3)c2=O)c([N+](=O)[O-])c2nonc12` stands 3.6%.

On to `O=C1/C(=C/c2ccc([N+](=O)[O-])cc2)CCc2ccccc21`, for which the inhibition is 6.9%. To `C/C(=N\Nc1nc2ccccc2s1)c1ccc2c(c1)OCO2` belongs 11.7%; to `CC(C)CCNc1c(-c2cccs2)nc2ccccn12`, 8.2%.
